Screening data deposited in PubChem BioAssay by Emory University Molecular Libraries Screening Center.
Only some compounds are listed: those with a hit (about 3.7% of all), similar ones and a draw of the others.
ERa SRC1 inh = ER-alpha (human) coactivator binding inhibition; P03372; TR-FRET ER-alpha LBD / SRC-1 peptide, estradiol-bound; inhibition, % at 25.6 µM; 86,000 compounds, 1.7% hits; AID 629; in the data active means inhibition above about 50%
ERa coact pot = ER-alpha (human) coactivator binding potentiation. TR-FRET ERalpha-LBD/SRC-Cy5 coactivator binding, 2 h; 100 = basal binding, no effect. coactivator binding (% of control), % at 25.6 µM. 86,000 compounds, 1.3% hits; in the data active means activity above about 200%;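 further: binding measured in presence of low estradiol as agonist stimulus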
ERb coact inh = ER-beta (human) coactivator binding inhibition; Q92731; TR-FRET ER-beta LBD / SRC1-Cy5 peptide binding; receptor agonist-loaded with 1 µM estradiol; inhibition, % at 25.6 µM; 86,000 compounds, 1.3% hits;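 active means compounds whose percent inhibition of the receptor-coactivator binding signal exceeds about 50% in the single-dose screen, limit read from the data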
Target sequence (Q92731 whole entry, looked up, the tested form may be a part): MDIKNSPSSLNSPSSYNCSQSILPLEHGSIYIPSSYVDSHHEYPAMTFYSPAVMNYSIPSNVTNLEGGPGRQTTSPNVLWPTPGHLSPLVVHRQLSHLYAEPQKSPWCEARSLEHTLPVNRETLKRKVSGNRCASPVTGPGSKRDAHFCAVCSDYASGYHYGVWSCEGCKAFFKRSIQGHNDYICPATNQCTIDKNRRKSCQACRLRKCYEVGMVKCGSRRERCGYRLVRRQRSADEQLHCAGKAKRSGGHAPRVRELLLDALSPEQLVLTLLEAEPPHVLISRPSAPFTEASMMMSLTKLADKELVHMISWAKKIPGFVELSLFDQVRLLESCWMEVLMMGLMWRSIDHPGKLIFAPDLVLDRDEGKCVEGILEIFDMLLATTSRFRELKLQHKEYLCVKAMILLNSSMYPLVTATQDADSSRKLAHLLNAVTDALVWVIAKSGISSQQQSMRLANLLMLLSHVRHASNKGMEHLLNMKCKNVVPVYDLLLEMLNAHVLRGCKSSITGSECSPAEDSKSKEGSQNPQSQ
Smad3 inh = Smad3 (human) transcription factor binding inhibition. P84022. TR-FRET Smad3/Dy647-FoxH1 peptide binding, europium anti-His. inhibition, % at 25 µM. 88,000 compounds, 0.29% hits;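 active means compounds that reduce the energy-transfer binding signal between the protein and its labelled peptide by more than half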
Of the large screens only hits and unclear results are named; the others gave an inactive call; [ ] = remark or other dose.

Cc1cccc(C(=O)N=c2c(C#N)cc3c(=O)n4cccc(C)c4nc3n2Cc2ccco2)c1	none
COc1ccc(C(=O)Nc2sc3c(c2C(=O)NCc2ccco2)CCCC3)cc1OC	ERa coact pot 228
Cc1cc(C(=O)CN2C(=O)NC(c3ccccc3)(c3ccccc3)C2=O)c(C)n1Cc1ccccc1	none
N=c1c(C(=O)NCc2ccco2)cc2c(=O)n3ccccc3nc2n1CCc1ccccc1	ERa SRC1 inh 80.6[fluorescence artefact?], ERb coact inh 50.4
COCCN1C(=O)C(=O)/C(=C(/O)c2ccc3c(c2)OCCO3)C1c1ccc(C(=O)OC)cc1 (stereo unspecified)	none
COC(=O)c1ccc(CC(=O)c2c(C)cc(O)cc2O)o1	ERb coact inh 52.1
O=C(NCCN1CCOCC1)NC1(C(F)(F)F)Oc2ccccc2O1	ERa coact pot 616.7[fluorescence artefact?]
COc1ccc(C(=O)c2c(C(F)(F)F)oc3c2C(=O)c2ccccc2C3=O)cc1	ERb coact inh 68
Cn1c(=O)c2c(nc(CN3CCc4ccccc4C3)n2Cc2ccc(F)cc2)n(C)c1=O	none
CC1CCCCN1CC(=O)Nc1sc2c(c1C#N)CCC2 (stereo unspecified)	ERb coact inh 53
CCCC(c1cc(C(C)(C)C)c(O)cc1C)c1cc(C(C)(C)C)c(O)cc1C	none (no result: ERa SRC1 inh, ERa coact pot, ERb coact inh)
Cc1cccc(NC(=O)Cc2coc3ccc4ccccc4c23)n1	none
O=C(O)CCSCc1ccccc1	none (no result: ERa SRC1 inh, ERa coact pot, ERb coact inh)
O=C1Nc2ccc(S(=O)(=O)NCc3ccco3)c3cccc1c23	ERb coact inh 58.1[fluorescence artefact?]
COc1ccc(NC(=O)Cc2nn(C)c(=O)c3ccccc23)c2ncccc12	ERa coact pot 217
Cc1cc(C)n2nc(C(=O)OCCOc3ccc(F)cc3)nc2n1	none
COc1ccc(CCn2nnc(-c3ccc(NC(C)=O)c(Cl)c3)n2)cc1	none
CC(=O)c1cccc(NC(=O)COc2ccccc2)c1	none
CN(CC(=O)NCCN1CCN(Cc2ccccc2)CC1)S(=O)(=O)c1cccc2nsnc12	ERa coact pot 764[fluorescence artefact?]
NC(=O)c1ccsc1NC(=O)COC(=O)C1CCCN1C(=O)c1cccs1 (stereo unspecified)	ERa SRC1 inh 53[fluorescence artefact?], ERb coact inh 68[fluorescence artefact?]
COc1ccc2[nH]c(=O)c(-c3noc(-c4ccccc4)n3)cc2c1	ERa SRC1 inh 69[fluorescence artefact?], ERb coact inh 61[fluorescence artefact?]
COc1c2c(c3c(c1CCC(=O)O)OC(C)(C)C=C3)OC(C)(C)C=C2	none (no result: ERa SRC1 inh, ERa coact pot, ERb coact inh)
Cc1ccc(-n2c(SCC(=O)Nc3ccc4c(c3)OCO4)nnc2-c2cccs2)cc1	ERa SRC1 inh 85.3[fluorescence artefact?], ERa coact pot 378.2[fluorescence artefact?]
O=C(O)C/C=C/CC(=O)O	none (no result: ERa SRC1 inh, ERa coact pot, ERb coact inh)
CC1(C)Cc2ccccc2-c2nnc(SCC(=O)N3CCc4ccccc43)n21	ERa coact pot 293.1[fluorescence artefact?]
COC(=O)c1cc(=O)n(CCc2ccc(OC)cc2)c(=Nc2ccc(F)c(Cl)c2)s1	none
CC(=O)Nc1nc2n(n1)C(c1ccc(Cl)cc1)C=C(C)N2 (stereo unspecified)	Smad3 inh 63
O=C(O)CSc1cc(-c2ccccc2)nc2ccccc12	none (no result: ERa SRC1 inh, ERa coact pot, ERb coact inh)
O=C(O)CC1(C(=O)O)CCCCC1	none (no result: ERa SRC1 inh, ERa coact pot, ERb coact inh)
O=c1[nH]c2cc3c(cc2cc1CN(Cc1cccs1)Cc1nnnn1Cc1ccco1)OCCO3	ERa SRC1 inh 51
COc1ccccc1NS(=O)(=O)c1ccc(C(=O)OCC(=O)NCc2ccco2)cc1	ERa SRC1 inh 73[fluorescence artefact?]
O=C1CN(Cc2ccccc2)C(=NCc2ccco2)S1	none
COc1ccccc1N1CCN(Cc2cc(Br)c(O)c3ncccc23)CC1	ERa SRC1 inh 50[fluorescence artefact?]
C=CCn1c(CCNC(=O)c2cccs2)nnc1SCC(=O)Nc1cccc(F)c1	none
CCCCSc1nc(O)c(C2OC(=O)c3c2ccc(OC)c3OC)c(=O)n1C (stereo unspecified)	none
Cc1ccc(-c2cc(C(=O)NCCCn3ccnc3)c3cc(Br)ccc3n2)o1	ERa SRC1 inh 88[fluorescence artefact?]
CCn1c2ccc(OC)cc2c2nc3ccccc3nc21	none
CCN1CCn2c3c(c4cc(C)ccc42)CCCC31 (stereo unspecified)	ERb coact inh 56[fluorescence artefact?]
CCOC(=O)c1sc(NC(=O)CNC(=O)Cn2cnc3sc(C)c(C)c3c2=O)nc1C	ERa coact pot 226
CCOc1ccc2[nH]c(=O)c(CN(Cc3ccc(F)cc3)C(=O)c3ccco3)cc2c1	none
O=C(NCc1ccco1)c1ccc(Cn2c(=O)c3ccccc3n(Cc3ccc(Cl)cc3)c2=O)cc1	none
COc1ccc(NC(=O)c2ccco2)cc1N	ERa SRC1 inh 55, ERb coact inh 61
